Experiment in all cases: NCI-60 one-dose screen, 48 h (100 = growth as untreated, 0 = no growth, -100 = all killed)
Common to all, as to conditions: 10 µM unless noted

Assay [1] deals with SK-MEL-2 melanoma.
In assay [2] the test system is EKVX NSCLC.
Assay [3] concerns SN12C renal.
Assay [4] deals with UO-31 renal.
Assay [5] has as its system TK-10 renal.
The subject of assay [6] is ACHN renal.
Assay [7] relates to CAKI-1 renal.
Assay [8] has as its system A498 renal.
The test system of assay [9] is CCRF-CEM leukemia.
Assay [10] concerns MOLT-4 leukemia.
Assay [11] has as its system SR leukemia.
The subject of assay [12] is OVCAR-8 ovarian.
The test system of assay [13] is OVCAR-5 ovarian.
In assay [14] the test system is OVCAR-4 ovarian.
Assay [15] deals with SK-OV-3 ovarian.
Assay [16] relates to IGROV1 ovarian.
Assay [17] deals with OVCAR-3 ovarian.
Assay [18] concerns HS 578T breast.
The subject of assay [19] is NCI/ADR-RES ovarian.
For assay [20], the system named is RPMI-8226 leukemia.

Each structure is given as a SMILES string. About 83,000 compounds went through this panel and 20% of them were active in at least one assay; those are over-represented in the sample as a whole.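 Assay: single dose, 48 h. Readout: percent growth (0 = no net growth; negative = cell death). Active: <10.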 Unmarked numbers belong to inactive results. Activity calls are given as the source filed them.

Consider `C=C1C(=O)O[C@H]2[C@H]1CC/C(COC(=O)/C=C\C(=O)NCc1ccc(Cn3c(=O)sn(-c4ccc(C#N)cc4)c3=O)cc1)=C\CC[C@@]1(C)O[C@@H]21`, for which the growth in assay [1] was -64.9% (active); in assay [2] it was -56.9% (active); in assay [3], -93.8% (active); in [4], -100% (active); in assay [5], -85.1% (active); in assay [6], -100% (active). For the same compound, the growth in assay [7] is -69.1% (active); in assay [8] it was -8.82% (active); in assay [9], -18.1% (active); in [10], -32.3% (active); in [11], -37.6% (active); in [12], -10.9% (active). Further, the growth in [13] was -83.9% (active); in assay [14], -81.1% (active); in assay [15], 37.8%; in assay [16], -98.7% (active); in assay [17], -90.1% (active); in assay [18], -24.9% (active). The growth in [19] is 0.213% (active).
For the compound `CN1CCN(C(=O)[C@@]2(C)CC[C@]3(C)CC[C@]4(C)C(=CC[C@@H]5[C@@]6(C)C/C(=C/c7ccncc7)C(=O)C(C)(C)[C@@H]6CC[C@]54C)[C@@H]3C2)CC1`, the growth is 85.1% in [1]; 62.7% in [2]; 46.2% in assay [3]; 44.3% in assay [4]; 75.5% in assay [5]; 67.4% in assay [6]. For the same compound, the growth was 46.3% in assay [7]; 79.9% in [8]; 6.69% (active) in assay [9]; 2.16% (active) in assay [10]; 12.8% in [20]; 50.9% in assay [12]. Moreover, the growth in assay [13] was 88.2%; in assay [14], 37.9%; in assay [15], 55.2%; in assay [16] it was 56.7%; in [17], 50.7%; in [18], 54%. For the same compound, in assay [19], the growth was 62.1%.
Take `C/C(=N\NC(=O)Cn1c(-c2ccc(S(C)(=O)=O)cc2)nc2cc(Cl)ccc21)c1ccc(Cl)cc1`: the growth in assay [1] is 91.1%; in [2], 76.6%; in assay [3], 84%; in assay [4], 62.7%; in [5], 101%; in [6] it was 85.8%. The growth in assay [7] is 74%; in [8], 89.8%; in assay [9] it was 76.2%; in [10] it was 61.5%; in assay [20], 76.4%; in assay [12] it was 79.5%. Moreover, the growth is 91.2% in assay [13]; 65.9% in assay [14]; 81.3% in [15]; 70.6% in [16]; 79.7% in [17]; 80.7% in [18]. For the same compound, the growth in [19] is 86.7%.
On to `COc1ccc(/C=C2\COc3ccc(O)cc3C2=O)c(OC)c1`, for which the growth was 55.9% in [1]; 70.5% in assay [2]; 52.7% in assay [3]; 74.9% in assay [4]; 91.9% in [5]; 85.2% in [6]. Also, the growth in assay [7] was 59.3%; in [8] it was 92.4%; in [9], 4.96% (active); in assay [10], 36.8%; in assay [11], 19.5%; in assay [12], 63.3%. Moreover, the growth in assay [13] was 94.3%; in assay [14] it was 96.1%; in assay [15], 58%; in assay [16], 67.3%; in [18] it was 66%; in assay [19] it was 33%.
In the case of `Cc1ccc(S(=O)(=O)Nc2sccc2-c2nc(-c3ccccc3)no2)cc1`, the growth is 91.6% in [1]; 94.2% in assay [2]; 95.1% in [3]; 70.4% in assay [4]; 103% in assay [5]; 89.9% in assay [6]. In addition, the growth in assay [7] was 81.3%; in assay [8], 96.3%; in assay [9] it was 92.1%; in assay [10] it was 98%; in assay [20] it was 84.2%; in assay [12], 89.4%. Further, the growth was 85.8% in [13]; 95.1% in [14]; 89.1% in assay [15]; 87.9% in assay [16]; 92.2% in assay [17]; 97% in [18]. Further, the growth in assay [19] was 99.2%.
`COc1ccc(/C(C)=C(\c2ccc(Cl)cc2)c2ccc(OCCN3CCCC3)cc2)cc1F`: the growth in assay [1] was 59.9%; in assay [2], 47%; in assay [3], 51.6%; in [4], 28.9%; in [5], 62%; in assay [6], 50.9%. Moreover, the growth in assay [7] was 22%; in assay [8], 68%; in assay [9], 31.2%; in assay [10], -5.27% (active); in assay [11], -22.6% (active); in assay [12], 48.7%. In addition, the growth is 46.6% in assay [13]; 32.3% in assay [14]; 58.6% in assay [15]; 38.1% in assay [16]; 35.2% in [17]; 30% in [18]. In addition, in assay [19], the growth was 51.6%.

Source of the values: PubChem BioAssay (NCI).
